The structures appear in SMILES notation. Records with an inconclusive call do not appear. Active and inactive are the calls of the source. The calls were made as follows: active = hit-call score of the fitted dose curve at least 0.9, where 1 is the maximum; inactive = score below 0.9.

Read-out in this experiment: ABC Transporter (ABCB11), ABCB11 (gene 8647)
The experiment in a line: CLD_ABCB11_24hr: CellzDirect (CLD) Gene Expression Assay for ABC Transporter (ABCB11) at 24 hours (AID 2283674). As for the experimental part:
CLD_24hr is a cell-based, multiplexed-readout assay that uses hepatocyte, a human liver primary cell, with measurements taken at 24 hours after chemical dosing in a 96-well plate.CLD_ABCB11_24hr is one of 16 assay component(s) measured or calculated from the CLD_24hr assay. It is designed to make measurements of mRNA induction, a form of inducible reporter, as detected with chemiluminescence signals by Quantitative Nuclease Protection Assay (qNPA) technology.Data from the assay component CLD_ABCB11_24hr was analyzed at the endpoint, CLD_ABCB11_24hr, in the positive analysis fitting direction relative to DMSO as the negative control and baseline of activity. Using a type of inducible reporter, gain-of-signal activity can be used to understand changes in the reporter gene as they relate to the gene ABCB11. Furthermore, this assay endpoint can be referred to as a primary readout. To generalize the intended target to other relatable targets, this assay endpoint is annotated to the transporter intended target family, where subfamily is ABC transporter.
Human hepatocyte cultures were treated daily for two consecutive days with fresh dosing solutions containing appropriate concentrations of the 320 ToxCast chemicals (chemical identities were blinded to CellzDirect and other ToxCast collaborators), vehicle control (0.2% DMSO), and positive control inducers as summarized in Table 1. Due to the large number of treatment groups and chemicals examined, the ToxCast chemicals were divided into two groups (spanning two independent cultures of hepatocytes from separate donor preparations (Hu778: ToxCast plates 1 and 2; Hu776: ToxCast plates 3 and 4). Each preparation of human hepatocyte cultures was treated with respective vehicle control, medium only control, set of six positive controls/reference chemicals for the five hepatic receptor pathways, and a subset of eight of the ToxCast chemicals (indoxacarb, pyrithiobac-sodium, norflurazon, cyhalofop-butyl, methomyl, thiram, acetochlor, and propiconazole). These replicate data, coupled with internal replicates designed within the blinded ToxCast chemical library, provided additional data to evaluate interindividual differences between hepatocyte preparations and their potential impact on chemical profiles.Cell morphology and integrity were evaluated using phase-contrast microscopy as an indicator of hepatocyte cell health (Tyson & Green, 1987). Cultures for each treatment group (i.e., media, vehicle [0.2% DMSO], positive control inducers [multiple concentrations], and the ToxCast chemicals [multiple concentrations]) were observed and cell morphology was assessed relative to vehicle control cultures at each harvest time point (0, 6, 24, or 48 h). […] Images were evaluated at the conclusion of the study to assess changes in cell integrity and account for the effects of chemical exposure on uncharacteristic changes in concentration-dependent gene expression profiles. The results from these determinations of apparent cytotoxicity were annotated (yes/no) alongside the corresponding qNPA data for reference.At the conclusion of each treatment period, hepatocyte cultures (96-well) were washed with 1 volume of HBSS, lysed by addition of 25 ul ArrayPlate lysis buffer (HTG, Tucson, AZ), and 70 ul/well of Denaturation Oil, denatured by incubation at 95C for 10 min, and frozen at approximately -70C until analysis by nuclease protection assay (qNPA) (Roberts et al., 2007). For qNPA analysis, cell lysates were thawed at 50C for approximately 30 min, qNPA probes were added, and samples were incubated at 95C for 10 min to begin the detection process by denaturing the target RNA, dissociating the duplexes and secondary structure hybridization. At the conclusion of the hybridization period, S1 nuclease reagent was added to each sample to digest all nonprotected nucleotides at 50C for 60-90 min. […]
In the case of `COP(=S)(OC)SCn1nnc2ccccc2c1=O`, the call was inactive.

On to `CCCCOCN(C(=O)CCl)c1c(CC)cccc1CC`, for which the compound was called inactive.

As to `COc1cc(OC)nc(NC(=O)NS(=O)(=O)c2ncccc2OCC(F)(F)F)n1`, the result was inactive.

Take `COC(=O)c1c(C(F)F)nc(C(F)(F)F)c(C2=NCCS2)c1CC(C)C`: the result was inactive.

`COCC(C)N(C(=O)CCl)c1c(C)csc1C` (centres undefined): the compound was called inactive.

In the case of `CC(C)N1C(=O)c2ccccc2NS1(=O)=O`, the compound was classed as inactive.

With `COCc1cnc(C2=NC(C)(C(C)C)C(=O)N2)c(C(=O)O)c1` (centres undefined), the compound was called inactive.

As for `CS(=O)(=O)c1ccc(C(=O)C2C(=O)CCCC2=O)c([N+](=O)[O-])c1`, the compound was classed as inactive.

For `CC(C)C1(C)N=C(c2ncccc2C(=O)O)NC1=O` (centres undefined), the compound was classed as inactive.

Regarding `Cc1nc(N(C)C)nc(OC(=O)N(C)C)c1C`, the compound was called inactive.

Regarding `COC(=O)NS(=O)(=O)c1ccc(N)cc1`, the compound was classed as inactive.

Take `CC(C)N1C(=O)N(c2ccccc2)CSC1=NC(C)(C)C`: the outcome was inactive.

Consider `Clc1nc(Cl)nc(Nc2ccccc2Cl)n1`, for which the result was inactive.

On to `Cc1cnc(C2=NC(C)(C(C)C)C(=O)N2)c(C(=O)O)c1` (centres undefined), for which the outcome was inactive.

Take `O=P(O)(O)CCCl`: the compound was called inactive.

In the case of `COP(=O)(OC)O/C(C)=C/C(=O)N(C)C`, the outcome was inactive.

As to `CCOP(=O)(OCC)Oc1nc(Cl)c(Cl)cc1Cl`, the result was inactive.

On to `O=c1n(Cl)c(=O)n(Cl)c(=O)n1Cl`, for which the compound was called inactive.

Take `COCC(=O)N(c1c(C)cccc1C)C(C)C(=O)OC` (centres undefined): the result was inactive.

`CCNC(=O)NC(=O)C(C#N)=NOC`: the result was inactive.

For the compound `CCOc1nc(F)cc2nc(S(=O)(=O)Nc3c(Cl)cccc3Cl)nn12`, the result was inactive.

Regarding `OC(c1ccc(Cl)cc1)(c1ccc(Cl)cc1)C(Cl)(Cl)Cl`, the result was inactive.

Turning to `CC(C)NC(=O)N1CC(=O)N(c2cc(Cl)cc(Cl)c2)C1=O`, the compound was called inactive.

On to `C=C(C)CN(CC)c1c([N+](=O)[O-])cc(C(F)(F)F)cc1[N+](=O)[O-]`, for which the compound was called inactive.

The values are drawn from PubChem BioAssay (EPA / NIEHS).
